Test results from ChEMBL document CHEMBL1961873, “Compounds: GSK PKIS; Assays: Nanosyn kinase panel” (2012).

Experiments:
[1] = biological target: RAF proto-oncogene serine/threonine-protein kinase (Homo sapiens) (UniProt P04049); conditions: at 1 µM;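 note: values are the mean percent inhibition of CRAF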
[2] = biological target: T1, Interleukin-1 receptor-associated kinase 4 (Homo sapiens) (UniProt Q9NWZ3); conditions: at 0.1 µM
T1 sequence (whole entry): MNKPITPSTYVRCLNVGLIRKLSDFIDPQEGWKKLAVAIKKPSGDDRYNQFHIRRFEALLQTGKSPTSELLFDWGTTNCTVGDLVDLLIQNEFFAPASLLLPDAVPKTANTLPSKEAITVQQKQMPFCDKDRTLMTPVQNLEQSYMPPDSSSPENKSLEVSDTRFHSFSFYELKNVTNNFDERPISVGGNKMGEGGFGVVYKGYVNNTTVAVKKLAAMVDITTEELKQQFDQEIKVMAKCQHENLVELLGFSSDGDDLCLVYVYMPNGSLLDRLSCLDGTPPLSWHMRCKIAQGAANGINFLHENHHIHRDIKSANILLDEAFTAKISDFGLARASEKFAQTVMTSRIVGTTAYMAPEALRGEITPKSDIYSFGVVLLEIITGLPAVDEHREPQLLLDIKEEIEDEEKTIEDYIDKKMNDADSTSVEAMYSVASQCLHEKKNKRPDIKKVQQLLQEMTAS

[3] = biological target: T1, Interleukin-1 receptor-associated kinase 4 (Homo sapiens); conditions: at 1 µM
[4] = biological target: Leucine-rich repeat serine/threonine-protein kinase 2 (Homo sapiens) (UniProt Q5S007); conditions: at 0.1 µM
Chain of Leucine-rich repeat serine/threonine-protein kinase 2 (Homo sapiens) (Q5S007 whole entry): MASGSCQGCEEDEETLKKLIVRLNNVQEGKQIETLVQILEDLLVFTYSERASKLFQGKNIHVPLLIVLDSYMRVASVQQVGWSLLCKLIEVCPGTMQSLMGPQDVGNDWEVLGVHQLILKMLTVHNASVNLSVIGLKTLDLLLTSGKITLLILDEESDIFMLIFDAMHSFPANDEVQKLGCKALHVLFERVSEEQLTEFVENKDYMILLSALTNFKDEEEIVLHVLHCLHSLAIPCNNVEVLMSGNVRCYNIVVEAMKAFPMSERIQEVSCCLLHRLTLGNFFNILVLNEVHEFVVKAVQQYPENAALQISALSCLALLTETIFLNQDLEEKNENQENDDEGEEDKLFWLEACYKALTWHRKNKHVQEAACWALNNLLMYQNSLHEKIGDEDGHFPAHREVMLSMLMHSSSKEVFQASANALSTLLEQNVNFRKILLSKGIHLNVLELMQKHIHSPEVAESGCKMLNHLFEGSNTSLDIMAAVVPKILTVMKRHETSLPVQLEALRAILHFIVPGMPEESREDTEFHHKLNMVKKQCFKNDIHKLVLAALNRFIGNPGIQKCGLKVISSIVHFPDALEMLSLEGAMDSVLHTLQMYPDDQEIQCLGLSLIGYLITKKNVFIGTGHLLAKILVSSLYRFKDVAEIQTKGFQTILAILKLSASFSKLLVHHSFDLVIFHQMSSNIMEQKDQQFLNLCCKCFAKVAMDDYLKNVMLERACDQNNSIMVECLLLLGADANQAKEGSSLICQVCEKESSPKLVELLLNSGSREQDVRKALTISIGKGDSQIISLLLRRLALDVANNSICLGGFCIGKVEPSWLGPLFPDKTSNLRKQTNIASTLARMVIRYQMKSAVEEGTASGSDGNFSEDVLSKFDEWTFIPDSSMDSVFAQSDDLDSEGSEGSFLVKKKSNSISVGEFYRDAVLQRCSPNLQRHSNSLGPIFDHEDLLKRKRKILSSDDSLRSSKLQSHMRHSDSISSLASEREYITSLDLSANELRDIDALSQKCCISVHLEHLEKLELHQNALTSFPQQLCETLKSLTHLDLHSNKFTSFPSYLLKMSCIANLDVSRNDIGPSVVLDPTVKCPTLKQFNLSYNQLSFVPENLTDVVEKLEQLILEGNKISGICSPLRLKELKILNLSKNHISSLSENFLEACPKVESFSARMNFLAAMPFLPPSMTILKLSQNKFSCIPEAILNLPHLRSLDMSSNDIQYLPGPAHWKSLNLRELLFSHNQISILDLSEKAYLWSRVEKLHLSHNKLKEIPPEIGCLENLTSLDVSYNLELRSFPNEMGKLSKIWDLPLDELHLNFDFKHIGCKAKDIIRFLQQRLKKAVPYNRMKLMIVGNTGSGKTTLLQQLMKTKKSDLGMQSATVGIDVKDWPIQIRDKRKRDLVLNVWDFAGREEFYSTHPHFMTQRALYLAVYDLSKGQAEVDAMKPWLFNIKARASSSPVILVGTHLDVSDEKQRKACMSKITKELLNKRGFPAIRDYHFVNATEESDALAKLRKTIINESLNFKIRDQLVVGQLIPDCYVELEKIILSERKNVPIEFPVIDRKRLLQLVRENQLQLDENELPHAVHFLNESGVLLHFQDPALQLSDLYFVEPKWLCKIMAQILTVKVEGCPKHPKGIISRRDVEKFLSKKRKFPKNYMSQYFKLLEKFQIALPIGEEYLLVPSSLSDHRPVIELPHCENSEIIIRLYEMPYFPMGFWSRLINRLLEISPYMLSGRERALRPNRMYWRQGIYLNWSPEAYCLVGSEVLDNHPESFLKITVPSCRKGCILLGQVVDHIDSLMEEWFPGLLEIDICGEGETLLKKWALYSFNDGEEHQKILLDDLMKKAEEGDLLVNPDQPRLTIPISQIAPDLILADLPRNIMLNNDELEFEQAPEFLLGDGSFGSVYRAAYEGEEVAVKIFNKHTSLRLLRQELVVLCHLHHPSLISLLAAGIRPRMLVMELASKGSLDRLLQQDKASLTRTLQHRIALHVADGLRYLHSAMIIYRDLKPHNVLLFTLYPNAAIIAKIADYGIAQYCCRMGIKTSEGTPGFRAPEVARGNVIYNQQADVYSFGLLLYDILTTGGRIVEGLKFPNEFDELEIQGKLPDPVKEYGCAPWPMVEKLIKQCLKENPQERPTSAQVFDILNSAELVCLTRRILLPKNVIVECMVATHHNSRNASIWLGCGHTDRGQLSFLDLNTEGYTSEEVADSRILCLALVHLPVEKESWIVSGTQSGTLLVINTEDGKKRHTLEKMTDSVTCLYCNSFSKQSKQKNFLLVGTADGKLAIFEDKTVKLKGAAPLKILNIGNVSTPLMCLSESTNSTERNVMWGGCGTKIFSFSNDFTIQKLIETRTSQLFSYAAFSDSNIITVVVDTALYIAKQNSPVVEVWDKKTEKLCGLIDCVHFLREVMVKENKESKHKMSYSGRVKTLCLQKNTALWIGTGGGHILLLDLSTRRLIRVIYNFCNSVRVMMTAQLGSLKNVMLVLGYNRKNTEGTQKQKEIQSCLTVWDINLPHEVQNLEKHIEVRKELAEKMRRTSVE

[5] = biological target: Leucine-rich repeat serine/threonine-protein kinase 2 (Homo sapiens) (UniProt Q5S007); conditions: at 1 µM
[6] = system: Leucine-rich repeat serine/threonine-protein kinase 2 (Homo sapiens), Q5S007 [G2019S]; conditions: at 0.1 µM
Chain of Leucine-rich repeat serine/threonine-protein kinase 2 (Homo sapiens), Q5S007 [G2019S] (Q5S007 whole entry G2019S): as the sequence (Q5S007 whole entry) above, with G2019S counted along it

[7] = system: Leucine-rich repeat serine/threonine-protein kinase 2 (Homo sapiens), Q5S007 [G2019S]; conditions: at 1 µM

Chain of RAF proto-oncogene serine/threonine-protein kinase (Homo sapiens) (P04049 whole entry): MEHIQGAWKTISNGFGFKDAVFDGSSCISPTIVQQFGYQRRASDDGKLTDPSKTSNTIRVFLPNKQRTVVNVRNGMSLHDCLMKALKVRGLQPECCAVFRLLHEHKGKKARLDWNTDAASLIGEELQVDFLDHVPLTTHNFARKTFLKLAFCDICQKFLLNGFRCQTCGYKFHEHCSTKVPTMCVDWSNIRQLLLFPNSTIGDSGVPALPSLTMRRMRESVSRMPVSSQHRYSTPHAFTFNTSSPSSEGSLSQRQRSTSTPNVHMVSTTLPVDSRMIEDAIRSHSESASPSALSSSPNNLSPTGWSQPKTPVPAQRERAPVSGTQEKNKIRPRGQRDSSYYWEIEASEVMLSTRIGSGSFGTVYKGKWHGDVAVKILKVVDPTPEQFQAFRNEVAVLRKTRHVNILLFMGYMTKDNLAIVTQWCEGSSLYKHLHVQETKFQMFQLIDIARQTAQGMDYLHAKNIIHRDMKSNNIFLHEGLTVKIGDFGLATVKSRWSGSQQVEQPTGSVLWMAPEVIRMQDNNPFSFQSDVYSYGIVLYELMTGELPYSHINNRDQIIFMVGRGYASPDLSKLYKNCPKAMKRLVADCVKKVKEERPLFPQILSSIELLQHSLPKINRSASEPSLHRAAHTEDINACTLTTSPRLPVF

| Compound | inhibition [1] [%] | inhibition [2] [%] | inhibition [3] [%] | inhibition [4] [%] | inhibition [5] [%] | inhibition [6] [%] | inhibition [7] [%] |
| --- | --- | --- | --- | --- | --- | --- | --- |
| CS(=O)(=O)CCNCc1nc(-c2ccc3ncnc(Nc4ccc(F)c(Cl)c4)c3c2)cs1 | -0.82 | 0.41 | 1.35 | 2.13 | 5.82 | 1.31 | 2.37 |
| CC1=C(C(=O)Nc2ccc3[nH]ncc3c2)C(c2ccc3ccccc3c2)CC(=O)N1 (centres undefined) | 1.65 | 3.06 | 0.83 | 4.73 | 10.1 | 6.31 | 25 |
| Cn1cc(C=C2C(=O)Nc3cccnc32)c2ccccc21 | – | 6.41 | 5.04 | 8.55 | 20.8 | 15 | 55.4 |
| COc1cc2ncn(-c3cc(OCc4ccccc4Cl)c(C(N)=O)s3)c2cc1OC | 0.88 | 2.64 | 0.8 | 2.12 | 14.5 | 12 | 54.5 |
| CCn1c(-c2nonc2N)nc2cncc(C(=O)N3CCNCC3)c21 | -2.31 | 2.74 | 3.54 | 1.69 | 0.35 | 3.72 | 7.17 |
| CCn1c(-c2nonc2N)nc2c(C#CC(C)(C)O)nc(CN3CCCC3)cc21 | -7.96 | 3.31 | -0.93 | -0.1 | 1.92 | 0.81 | 3.54 |
| COc1cc(C)c(NC(=O)CN(C)C)cc1Nc1nc(Nc2cccc(F)c2C(N)=O)c2cc[nH]c2n1 | -0.14 | -2.25 | 2 | 91.2 | 90.2 | 83.5 | 88.7 |
| Nc1ncnc2occ(-c3ccc(NC(=O)Nc4cc(C(F)(F)F)cc(C(F)(F)F)c4)cc3)c12 | 3.32 | -4.93 | 1.16 | 9.63 | 16.7 | 4.56 | 26.1 |
| O=C1NC(=O)C(c2ccc(Cl)cc2)=C1Nc1ccc(Cl)c(C(=O)O)c1 | – | -1.49 | -0.81 | -0.67 | 0.65 | 1.27 | 3.84 |
| Cc1ccc(NC(=O)c2ccnc(N3CCCC3)c2)cc1-c1ccc(C(=O)NCC2CC2)cc1 | -6.49 | -0.18 | 2.34 | 1.63 | 6.13 | 4.42 | 7.81 |
| CC1=C(C(=O)Nc2ccc3[nH]ncc3c2)C(c2ccc(Cl)c(Cl)c2)CC(=O)N1 (centres undefined) | 2.44 | -3.53 | 0.93 | 2.44 | 4.77 | 0.95 | 8.99 |
| CC1=C(C(=O)Nc2ccc3[nH]ncc3c2)C(c2ccc(F)cc2)NC(=O)N1 (centres undefined) | -2.67 | 2.07 | 0.77 | 2.24 | 5.08 | 3.81 | 14.8 |
| CS(=O)(=O)CCN(CC#N)Cc1ccc(-c2ccc3ncnc(Nc4ccc(OCc5cccc(F)c5)c(Cl)c4)c3c2)o1 | -3.46 | 0.21 | 0.75 | -6.54 | -8.08 | -3.2 | -2.31 |
| COc1ccc2cc(-c3c(-c4ccncc4)nc(-c4ccc([S+](C)[O-])cc4)n3C)ccc2c1 (centres undefined) | 9.73 | 3.57 | 1.12 | 2.6 | 4.23 | 3.37 | 5.02 |
| c1cnn2ncc(-c3ccnc(Nc4ccc5c(c4)OCCO5)n3)c2c1 | – | -2.01 | 7.85 | 12.2 | 19.8 | 16.6 | 61.4 |
| Nc1nc(-c2ccccn2)c(-c2ccc3ncccc3n2)s1 | 2.42 | -3.29 | 1.27 | 2.15 | 4.38 | 1.86 | 5.88 |
| Fc1cccc(COc2ccc(Nc3ncnc4sc(-c5cccs5)cc34)cc2Cl)c1 | -2.15 | 0.39 | 1.34 | 1.83 | 4.84 | 3.4 | 6.24 |
| O=C(Nc1n[nH]c2nc(-c3ccco3)c(Br)cc12)C1CC1 | 2.37 | 5.57 | 1.08 | 2.41 | 2.93 | 2.74 | 6.98 |
| Cc1cccc(-c2n[nH]cc2-c2ccc3ncccc3n2)n1 | – | 1.85 | 0.21 | 1.67 | 10.1 | 2.43 | 10.6 |
